Data as given in PubChem BioAssay (Tox21).
Values joined by “and” are separate entries in the source; they are usually repeats but may differ in a detail not shown here. Equal values may be shown once. Inconclusive results are not listed. Entries that show only a call come without a potency. Active and inactive are the calls of the source. Calls come from the whole dose curve; as a rule, active = well fitted inhibition curve with a large enough effect in the repeat runs; inconclusive = weak or mixed curves, or effect the other way; inactive = no such curve, though single readings can be large or run the other way.

Assay: qHTS assay to identify small molecule antagonists of the retinoic acid receptor (RAR) signaling pathway (AID 1159552; note: nearly all actives have a fitted effect of over 50% in size)
Settings: C3RL4 RARE luciferase reporter, retinol-stimulated, 6 h; series mostly up to 92.4 µM
Excerpt: National Center for Advancing Translational Sciences [NCATS]
NIH Chemical Genomics Center [NCGC]
U.S. Environmental Protection Agency [EPA]
National Institutes of Environmental Health Sciences [NIEHS]
National Toxicology Program [NTP]
U.S. Food and Drug Administration [FDA]
All-trans Retinoic acid (atRA) is the potent natural metabolite of retinol and plays an important role in normal embryonic development and maintenance of cellular phenotype in adult animals. atRA is the activating ligand for the retinoic acid receptors (RARs) which form heterodimers with retinoid X receptors (RXRs) on the retinoic acid response element (RARE). Through activation of the RAR/RXRs nuclear receptors, atRA regulates the transcription of a large number of protein-coding genes and regulatory RNAs. Intracellular levels of atRA are controlled by the retinol signaling pathway (RSP) that regulates the biosynthesis and catabolism of atRA to maintain physiological levels. Chemicals that interfere with the RSP can cause abnormal intracellular levels of atRA and therefore are potential developmental toxicants. To assess compounds for the potential adverse effect on embryonic development through interfering with retinol signaling, a cell-based RARE luciferase reporter gene assay was used. C3RL4 cell line (OARSA/CFSAN/FDA, Laurel, MD) was used to screen Tox21 10K compound library for identifying inhibitors of the RSP.
Tox21 Assay Protocol Summary:
C3RL4 cells were seeded at 1,000/well in 4 uL of assay medium into white solid 1,536-well tissue culture plates (Greiner Bio-One North America Inc. Monroe, NC) using a Multidrop Combi (Thermo Scientific, Waltham, MA) dispenser. After incubation at 37 C and 5% CO2 for an overnight, 23 nL of compounds dissolved in DMSO, positive control or DMSO only were transferred by a Pintool station (Kalypsys, San Diego, CA). One ul of 1 uM (final concentration) of Retinol was added right after the compound addition by using a Flying Reagent Dispenser (FRD) (Aurora Discovery, San Diego, CA). After 6 hr incubation at 37 C and 5% CO2, 5 uL of Amplite Luciferase reagent (AAT Bioquest Inc. Sunnyvale, CA) was added to each assay plate using an FRD. Luminescence was quantified on a ViewLux plate reader (PerkinElmer, Waltham, MA) after 30 min incubation at room temperature.
Potency is the fitted concentration of half-maximal effect.

Compound	Potency
COC(=O)Cc1ccccc1	inactive
CCCCC(CC)CO[N+](=O)[O-] (stereo not given)	inactive
CCCCC1C(=O)NC(=O)N(C2CCCCC2)C1=O (stereo not given)	inactive
CN1C(=O)CN=C(c2ccccc2)c2cc([N+](=O)[O-])ccc21	inactive
C#C[C@]1(O)CC[C@H]2[C@@H]3CCC4=CC(=O)CCC4=C3C=C[C@@]21CC	9.44 µM (active)
O=C(O)c1cc(I)cc(I)c1I	inactive
CCCCOC(=O)CCC(=O)OCCCC	inactive
Nc1ccccc1C(=O)OCC(O)CO (stereo not given)	inactive
Cc1ncc(C[n+]2csc(CCO)c2C)c(N)n1	inactive
O=C1CC[C@@]2(O)[C@H]3Cc4ccc(O)c5c4[C@@]2(CCN3CC2CC2)[C@H]1O5	inactive
N#CC(C#N)=Cc1ccc(O)c(O)c1	inactive
CCOC(C(=O)OCCN(C)C)(c1ccccc1)c1ccccc1	inactive
COC1=CC(=O)O[C@@H](/C=C/c2ccc3c(c2)OCO3)C1	8.27 µM (active)
FC(Cl)(Cl)C(F)(Cl)Cl	inactive
COc1cc(C[C@@H](C)N)c(OC)cc1Br	inactive
C=CCSSCC=C	inactive
C[CH2][Hg][S]c1ccccc1C(=O)O	1.93 µM (active) and 2.66 µM (active)
Cc1nc2ccccc2c(=O)n1-c1ccccc1Cl	inactive
O=C(Cc1ccccc1)OCCc1ccccc1	inactive
NNCCO	inactive

Compound	Potency
CCCN(CCC)C(=O)Cc1c(-c2ccc(Cl)cc2)nc2ccc(Cl)cn12	inactive
O=C(O)C(Cl)(Cl)Br	inactive
c1ccc2c(c1)-c1cccc3cccc-2c13	inactive
O=C(NCNC(=O)NC1C(=O)NC(=O)N1CO)NC1C(=O)NC(=O)N1CO (stereo not given)	inactive
CC(C)(C)c1ccc(CCOc2ncnc3ccccc23)cc1	inactive
ClCc1ccccc1Cl	inactive
CC1(C)CC(=O)CC(C)(C)N1[O]	inactive
O=S(=O)(c1ccccc1)c1ccccc1	inactive
CN[C@@H](C)[C@H](O)c1ccccc1	inactive
C#CC(O)(C=CCl)CC (stereo not given)	inactive
CCOC(=O)c1cn2nc(OP(=S)(OCC)OCC)cc2nc1C	inactive
Cc1ccc2c(C)cccc2c1	inactive
C1CCNCC1	inactive
CC(C)c1ccc(OP(=O)(Oc2ccc(C(C)C)cc2)Oc2ccc(C(C)C)cc2)cc1	54.9 µM (active)
Cc1cnc(C2=NC(C)(C(C)C)C(=O)N2)c(C(=O)O)c1 (stereo not given)	inactive
C=CCN1C[C@H](C)N([C@H](c2ccc(C(=O)N(CC)CC)cc2)c2cccc(OC)c2)C[C@H]1C	inactive
CCCCNC(=O)OCC#CI	43.1 µM (active) and 54.5 µM (active)
CCCCC#N	inactive
O=C(O)c1cc(Cl)ccc1Cl	inactive
CCCCCCCCP(=O)(O)O	inactive
